L3MBTL1 inh = L3MBTL1 (human) inhibition; Potency, µM (top dose mostly 57.1 µM), without a hit: at the top dose activity, negative = inhibition, usual class: inhibitors; AlphaScreen L3MBTL1–H3K9me1 peptide binding; Q9Y468; 230,000 compounds, 0.66% hits; note: % is set by controls: 0 for no effect and ±100 for the full control effect; nearly all actives have a fitted effect of over 60% in size
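Displacement of a biotinylated histone H3(1-15) peptide monomethylated at Lys9 (75 nM) from L3MBTL1 (50 nM) was measured by AlphaScreen after a 30 min room-temperature compound incubation; cefsulodin titration served as intraplate control.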
HP1b binding inh = HP1-beta chromodomain-methylated histone interaction inhibition; P83916; AID 540317; AlphaScreen HP1-beta / biotin-H3K9me3 peptide binding; Potency, µM (titrated, usually from 114 µM), without a hit: at the highest dose activity change, negative = inhibition, most hits filed as inhibitors; 390,000 compounds, 0.56% hits; note: nearly all actives have a fitted effect of over 70% in size
Target sequence (P83916 whole entry, looked up): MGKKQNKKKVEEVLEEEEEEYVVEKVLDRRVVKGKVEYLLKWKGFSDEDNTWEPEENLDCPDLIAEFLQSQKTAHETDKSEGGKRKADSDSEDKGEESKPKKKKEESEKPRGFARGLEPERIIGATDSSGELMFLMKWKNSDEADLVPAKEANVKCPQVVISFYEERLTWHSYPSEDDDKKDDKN
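AlphaScreen: HP1-beta (50 nM) preformed 30 min with biotin-H3(1-18)K9me3 peptide (50 nM) in PBS pH 7.4, 0.01% Tween-20. Compound added for 30 min at RT, then streptavidin donor/nickel chelate acceptor beads (10 ug/mL) for 30 min.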
Sfp PPTase inh = blocks B. subtilis Sfp PPTase activity. 310,000 compounds, 3.5% hits. AID 1490. Q9F4F7. Potency, µM, for the others: largest response in the series, negative = inhibition, most hits filed as inhibitors. Biochemical Sfp PPTase activity, qHTS;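 note: the enzyme is Sfp with the accession as filed and its product quenches rhodamine fluorescence; 0% = enzyme reaction without inhibitor and -100% = no enzyme wells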
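Reaction rates are the 30-min fluorescence difference (ex 525, em 598 nm) in wells containing 15 nM Sfp, 5 uM rhodamine-CoA and 12.5 uM BHQ-2-YbbR at pH 7.6 with 10 mM MgCl2.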
G9a inh = G9a (human) methyltransferase inhibition; Q96KQ7; G9a H3K9 monomethylation, AlphaScreen, 2 h; Potency, µM (series often up to 102 µM), for inactives: at the top dose activity, negative = inhibition, hits mostly inhibitors; 350,000 compounds, 8.8% hits; note: % is set by controls: 0 for no effect and ±100 for the full control effect; nearly all actives have a fitted effect of over 75% in size
Target sequence (Q96KQ7 913-1193 limits assumed): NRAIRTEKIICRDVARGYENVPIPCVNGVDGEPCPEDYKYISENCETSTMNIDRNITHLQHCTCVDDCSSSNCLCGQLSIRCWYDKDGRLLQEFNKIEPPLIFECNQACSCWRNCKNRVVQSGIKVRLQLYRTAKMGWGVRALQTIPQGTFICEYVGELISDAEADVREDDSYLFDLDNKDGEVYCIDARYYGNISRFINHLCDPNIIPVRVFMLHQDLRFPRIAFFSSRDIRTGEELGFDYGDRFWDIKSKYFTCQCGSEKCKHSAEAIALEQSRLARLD
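Readings reflect AlphaScreen signal from monomethyl-H3K9 antibody detection. HMT at 20 nM; substrate b-H3K9 500 nM; cofactor SAM 20 uM; 2 h RT reaction; compounds tested as titrations in qHTS with 15 min preincubation.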
JMJD2A Tudor = JMJD2A Tudor domain (human) inhibition; 390,000 compounds, 4.4% hits; AID 504339; O75164; Potency, µM (highest dose often 114 µM), for the others: at the highest dose activity change, negative = inhibition, usual class: inhibitors; AlphaScreen JMJD2A-Tudor / H3K4me3 peptide binding; note: % is set by controls: 0 for no effect and ±100 for the full control effect; nearly all actives have a fitted effect of over 50% in size
BAZ2B block = blocks human BAZ2B; Q9UIF8; AlphaScreen BAZ2B-H3K14Ac peptide displacement; Potency, µM (doses to about 114 µM), for the others: at the top dose activity change, negative = inhibition, actives largely listed as inhibitors; 360,000 compounds, 4.4% hits; AID 504333; note: % is set by controls: 0 for no effect and ±100 for the full control effect; nearly all actives have a fitted effect of over 60% in size
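AlphaScreen displacement of biotin-H3(5-23)K14Ac peptide (50 nM final) from BAZ2B (50 nM final) in PBS pH 7.4, 0.01% Tween-20; complex preformed 30 min RT, then compounds (top 110 uM) 30 min RT, beads 20 min dark.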
* marks the source's active call; other numbers are inactive results; ? = inconclusive; / = no result given; [ ] = another dose, or the depositor's remark. Shown are actives, neighbours in structure and some others; about 12% of the full set was active somewhere. Calls come from the whole dose curve; as a rule, active = well fitted curve in the direction sought with a large enough effect; inconclusive = small, poorly fitted or top-dose-only effect, or another doubt; inactive = no such curve, though single readings can be large; an effect the other way counts as inactive or inconclusive. Potency is the fitted concentration of half-maximal effect.

SMILES	L3MBTL1 inh	HP1b binding inh	Sfp PPTase inh	G9a inh	JMJD2A Tudor	BAZ2B block
CCOc1ccc(N2C(=O)CC(NC3CCN(C(=O)c4ccc(F)cc4)CC3)C2=O)cc1 (stereo unspecified)	/	54%	2%	13µM*	-17%	-4%
Fc1ccc(-n2c(-c3ccc4c(c3)OCO4)n[nH]c2=S)cc1Cl	4%	6%	-9%	1.4µM*	-20%[57.1 µM]	-27%
COC(=O)C1=C(O)/C(=C\c2cc(C)n(-c3ccccc3C)c2C)N=C1C	/	3%	45µM*	20µM*	-29%	79µM*
Cn1c(=O)c2cn(-c3ccc4c(c3)OCCO4)cc2n(C)c1=O	/	25%	1%	?	4%	?
COc1ccccc1-n1c(CNC(=O)c2cccc([N+](=O)[O-])c2C)n[nH]c1=S	/	37%	15%	?	20µM*	-6%
O=C1NC(c2ccccc2OC(F)F)Oc2ccccc21 (stereo unspecified)	-24%	3%	7%	19%	-18%	26%
CCOc1cc2c(cc1/C=C/c1noc(C)c1[N+](=O)[O-])OC(C)C2 (stereo unspecified)	/	31%	12%	45µM*	2%	1%
Nn1cnnc1N/N=C/c1cc(Br)cc(Br)c1O	-8%	36%	10%	24%[2.33 µM]	89µM*	32µM*
C=CCSC1=C(C#N)C(c2ccccc2Cl)CC(=O)N1 (stereo unspecified)	3%	-14%	35µM*	20µM*	-19%	5%
COCCN(Cc1cc2cc3c(cc2nc1Cl)OCO3)C(=O)c1ccc(C)cc1	28µM*	16%	27%	-24%	-7%	10µM*
Cc1cc(C)cc(C(=O)Nc2nnc3n2CCS3)c1	/	20%[57 µM]	/	8%[59 µM]	-23%	?
Cc1noc(NC(=O)c2c(-c3c(Cl)cccc3Cl)noc2C)c1[N+](=O)[O-]	-5%	16%	21%	-30%	-24%	-20%
CN(C)c1ccc2c(c1)C(=NO)c1ccccc1-2	/	45µM*	/	/	40µM*	/
COCCN1CCn2c(nc3cc(NC(=O)NC4CCCCC4)ccc32)C1	/	40%	-7%	?	?	-34%
CCN(CC)C(=O)c1sc2nc(-c3ccccn3)[nH]c(=O)c2c1C	/	25%	/	/	28µM*	/
Cc1cc(Br)ccc1OCCCCNC(C)(C)C	-1%	11%	-24%	/	28µM*	50µM*
CN(C)c1ccc(C(CNS(=O)(=O)c2ccccc2)N2CCc3ccccc32)cc1 (stereo unspecified)	/	?	/	-33%[12.7 µM]	13µM*	22µM*
COc1cccc(/C=C2\SC(=S)N(CCC(=O)N3CCCCC3CCO)C2=O)c1 (stereo unspecified)	/	?	-26%	56µM*	?	32µM*
COc1ccccc1NC(=S)N(CCc1ccc(OC)c(OC)c1)Cc1ccccn1	/	-3%	-15%	2%[59 µM]	-26%	-16%
Cc1ccn(-c2cc(O)c(-n3ccc(C)n3)cc2O)n1	-3%	?	-47%	3.5µM*	?	-2%
CCOC(=O)c1nn(-c2ccc(F)cc2)c2c1CC/C2=C/c1ccccc1	10%	38%	0%	71µM*	-7%	-1%
CCn1c(=O)c2c(O)cc(=O)oc2c2ccccc21	1%	26%	19%	-7%	?	-3%
COc1ccc(/C=C/C(=O)NCCN2CCOCC2)cc1OC	3%	22%	12%	?	?	-31%
O=C(O)c1ccc(N=N/C(=N\Nc2ccc(C(=O)O)cc2)c2ccccc2)cc1	?	?	/	?	50µM*	28µM*
c1ccc(-c2cnc(SCCN3CCOCC3)n2CC2CCCO2)cc1 (stereo unspecified)	-7%	?	-20%	2.5µM*	3.5µM*	20µM*
SMILES	L3MBTL1 inh	HP1b binding inh	Sfp PPTase inh	G9a inh	JMJD2A Tudor	BAZ2B block
CCOC(=O)c1sc2nc(C)nc(SC(C)C(=O)NC3CC3)c2c1C (stereo unspecified)	0%	28%	/	18%[2.33 µM]	1%	14%
CC(=O)N1CCN(C(=O)c2cc(S(=O)(=O)Nc3ccc(S(C)(=O)=O)cc3)ccc2Cl)CC1	/	14%	0%	12%	-10%	-9%
COc1ccccc1C1CC(c2ccc(Br)cc2)=NN1C(=O)c1cccnc1 (stereo unspecified)	-14%	-12%	11%	-48%[59 µM]	-36%	?
CCOc1ccccc1NC(=O)COC(=O)c1c[nH]c2ccccc12	7%	6%	/	50µM*	-6%	6%
Cc1cc(OC(C)C(=O)N2CCN(c3ccccc3)CC2)c2c(C)c(C)c(=O)oc2c1 (stereo unspecified)	/	38%	-8%	21%[0.0925 µM]	-7%	1%
Cc1ccc(NS(=O)(=O)c2cccc(C(=O)NNC(=O)c3cccn3C)c2)c(C)c1	/	-6%	11%	/	?	45µM*
COC(=O)CSc1nc(N)c(C#N)c(-c2ccc(O)cc2)c1C#N	-7%	42%	18%	-2%	-16%	-6%
Cc1cc(C)c[n+](CC(=O)c2c(C)cc(C)c([N+](=O)[O-])c2C)c1	/	14%	14%	10%	-18%	-14%
CCCc1cc(C(=O)Nc2sc3c(c2C(=O)OCC)CCCC3)no1	?	17%	11%	-5%[59 µM]	1%	0%
CN(C)S(=O)(=O)c1cccc(-c2nnc(SCC(=O)NCCCCCC(=O)O)n2-c2ccc(F)cc2)c1	-30%	47%	12%	16µM*	?	-7%
COc1ccc2c(c1)c(C(=O)CN1CCN(c3ccccc3)CC1)c(C)n2C	-28%	-7%	5%	35µM*	-33%	?
N#Cc1nc(Nc2cc(F)cc(F)c2)c2ncn(CCO)c2n1	/	/	/	/	-11%	/
CCOc1ccc(CCNC(=O)Cn2nc(CC)n3c(cc4sccc43)c2=O)cc1	/	24%	/	10%[59 µM]	-17%	-4%
CCCN1CCC(N2CCN(c3ccc([N+](=O)[O-])cc3)CC2)CC1	2%	?	-24%	/	20µM*	45µM*

Source: PubChem (National Center for Advancing Translational Sciences (NCATS))
